Experimental data as given in the supplement of paper PMC7530171.
Counter-ions that a name gives are not always drawn. ± gives the standard deviation.

Test system: THP-1 macrophages infected with Mycobacterium tuberculosis H37Rv
Assay: intracellular M.tb growth inhibition relative to DMSO (0) and 4 uM bedaquiline (100); higher = stronger inhibition of intracellular bacterial growth
Details: 10 µM; 4 days
Protocol: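 OICR kinase inhibitor library screened in duplicate at 10 uM against THP-1 macrophages (PMA-differentiated) infected with M. tuberculosis H37Rv-pTEC27 (tdTomato RFP), 4 days at 37 C. Rows with complete host cell loss (placeholder inhibition 0, cell loss 100) were removed.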

Structure (SMILES) | intracellular M.tb growth inhibition
CCN(CCCOc1ccc2c(Nc3cc(CC(=O)Nc4cccc(F)c4)[nH]n3)ncnc2c1)CCOP(=O)(O)O | -79.3 ± 96%
c1ccc(-c2n[nH]c3c2oc2ccccc23)cc1 | 7.69 ± 11%
CNC(=O)c1ccccc1Sc1ccc2c(/C=C/c3ccccn3)n[nH]c2c1 [Axitinib] | 33.9 ± 1.6%
Nc1nccc(Oc2ccc(NC(=O)c3c[nH]cc(-c4ccc(F)cc4)c3=O)cc2F)c1Cl | 37 ± 33%
Cc1cc2c(F)c(Oc3ncnn4cc(OC[C@@H](C)O)c(C)c34)ccc2[nH]1 [Brivanib] | -66.6 ± 160%
N#C/C(=C(/N)Sc1ccc(N)cc1)c1ccccc1C(F)(F)F | 5.44 ± 36%
Cc1cc(Nc2ncc3cc(-c4c(Cl)cccc4Cl)c(=O)n(C)c3n2)ccc1F | 4.79 ± 6.8%
COc1cc2ncnc(Nc3ccc(F)c(Cl)c3)c2cc1OCCCN1CCOCC1 [Gefitinib] | 54.4 ± 28%
O=S(=O)(c1cccc2cnccc12)N1CCCNCC1 [Fasudil HCl] | 6.96 ± 7.6%
CO[C@@H]1[C@H](N(C)C(=O)c2ccccc2)C[C@H]2O[C@]1(C)n1c3ccccc3c3c4c(c5c6ccccc6n2c5c31)C(=O)NC4 | 60.7 ± 13%
COc1cc2nccc(Oc3ccc(NC(=O)NC4CC4)c(Cl)c3)c2cc1C(N)=O | -42.3 ± 140%
COc1cc(OC2CCN(C)CC2)ccc1Nc1ncc2c(n1)n(C1CCCC1)c(=O)n2C | -17.7 ± 25%
Nc1[nH]nc2nc3ccccc3nc12 | 0.53 ± 68%
NC1(c2ccc(-c3nc4ccn5c(=O)[nH]nc5c4cc3-c3ccccc3)cc2)CCC1 | -62.1 ± 130%
O=C(CO)N1CCC(c2n[nH]c(-c3ccc(Cl)cc3)c2-c2ccncn2)CC1 | -135 ± 140%
CCN(CCO)CCCOc1ccc2c(Nc3cc(CC(=O)Nc4cccc(F)c4)[nH]n3)ncnc2c1 | -51.3 ± 83%
CN(C)CCOc1ccc(-c2nc(-c3ccncc3)c(-c3ccc4c(c3)CC/C4=N\O)[nH]2)cc1 | 35.2 ± 75%
Cc1[nH]c(/C=C2\C(=O)Nc3ccc(S(=O)(=O)Cc4c(Cl)cccc4Cl)cc32)c(C)c1C(=O)N1CCC[C@@H]1CN1CCCC1 | 51 ± 13%
Cc1cc(C=C2C(=O)C=CC2=O)cc(C)c1O | -63.7 ± 80%
COc1cc(Oc2ccnc3cc(OC)c(OC)cc23)ccc1NC(=O)NC(C)c1nccs1 (racemic) | -40.9 ± 140%

Structure (SMILES) | intracellular M.tb growth inhibition
Nc1ncnc2nc(-c3ccc(N4CCOCC4)nc3)cc(-c3cccc(Br)c3)c12 [ABT-702 dihydrochloride] | 29.6 ± 24%
Cn1cc(/C=C2\C(=O)Nc3cccnc32)c2ccccc21 | -49.9 ± 14%
CN1CCC(Nc2ncc3ncnc(Nc4ccc(F)c(Cl)c4)c3n2)CC1 [BIBX 1382 dihydrochloride] | 64.2 ± 13%
N#C/C(=C\c1ccc(O)c(O)c1)C(=O)NCc1ccccc1 | 9.47 ± 28%
CC(C)c1cnn2c(NCc3ccccc3)cc(NCCCCCCN)nc12 [BS-181 hydrochloride] | 3.6 ± 5.1%
Cc1cc(C(=O)Nc2cc(Nc3ccc4c(/C=C/c5ccccn5)n[nH]c4c3)ccc2F)n(C)n1 | -16.4 ± 71%
O=C(O)c1cc(N(Cc2ccccc2O)Cc2cc(O)ccc2O)ccc1O [Lavendustin A] | 10.4 ± 41%
Cc1cc(N2CCOCC2)cc2[nH]c(-c3c(NC[C@@H](O)c4cccc(Cl)c4)cc[nH]c3=O)nc12 | -36.6 ± 15%
CC[C@@H]1/C=C(\C)C[C@H](C)C[C@H](OC)[C@H]2O[C@@](O)(C(=O)C(=O)N3CCCC[C@H]3C(=O)O[C@H](/C(C)=C/[C@@H]3CC[C@H](Cl)[C@H](OC)C3)[C@H](C)[C@@H](O)CC1=O)[C@H](C)C[C@@H]2OC [Pimecrolimus] | 45.4 ± 4.6%
CN1C(=O)C(Cc2c[nH]c3ccccc23)NC1=S (stereo not given) [Necrostatin-1] | -8.08 ± 36%
C[C@@H](Oc1cc(-n2cnc3ccc(CN4CCN(C)CC4)cc32)sc1C(N)=O)c1ccccc1C(F)(F)F | -31.9 ± 42%
C[C@]1(O)C[C@@H](c2nc(-c3ccc4ccc(-c5ccccc5)nc4c3)c3c(N)nccn32)C1 | 39.2 ± 24%
COc1cc(/C=C(\C#N)C(N)=O)cc(CSc2nc3ccccc3s2)c1O | 21 ± 6.4%
Cc1cc(C(=O)N2CCN(c3cccc(Cl)c3)CC2)n(-c2ccccc2)n1 | -17.5 ± 0.18%
OCCC#Cc1nc(-c2ccc(F)cc2)c(-c2ccncc2)n1CCCc1ccccc1 | 14.2 ± 4.9%
Cn1cc(-c2ccc3nnc(Sc4ccc5ncccc5c4)n3n2)cn1 | -164 ± 130%
Nc1ccc(C(=O)Nc2cccc(-c3nc(N4CCOCC4)c4oc5ncccc5c4n3)c2)cn1 | 17.6 ± 65%
O=C(Nc1cc(Cl)cc2c1[nH]c1cnccc12)c1cccnc1 [PS1145 dihydrochloride] | -10.6 ± 33%
NC(=O)c1ccc2nc(-c3ccc(Oc4ccc(Cl)cc4)cc3)[nH]c2c1 [Chk2 Inhibitor II] | 38.6 ± 14%
CS(=O)(=O)c1cccc(CNc2nc(Nc3ccc4c(c3)CCC(=O)N4)ncc2C(F)(F)F)c1 | -96.4 ± 26%
